Data reported in PubChem BioAssay (NCI).
About 83,000 compounds went through this panel and 20% of them were active in at least one assay; those are over-represented in the sample as a whole.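 How to read the values: 0–100, growth inhibition (40 = 60% inhibited); 0, no net growth; -100 to 0, cell death (-40 = 40% of starting cells died; -100 = all dead).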 Unmarked numbers belong to inactive results. Calls of active or inactive are those of the source. The calls were made as follows: active = growth percent below 10; inactive = the rest.

Legend:
Assay in all cases: NCI-60 one-dose screen, 48 h (100 = growth as untreated, 0 = no growth, -100 = all killed)
Settings in all cases: 10 µM unless noted
SR leukemia = test system: SR leukemia
RPMI-8226 leukemia = test system: RPMI-8226 leukemia
OVCAR-8 ovarian = test system: OVCAR-8 ovarian
OVCAR-5 ovarian = test system: OVCAR-5 ovarian
OVCAR-4 ovarian = test system: OVCAR-4 ovarian
SK-OV-3 ovarian = test system: SK-OV-3 ovarian
IGROV1 ovarian = test system: IGROV1 ovarian
OVCAR-3 ovarian = test system: OVCAR-3 ovarian
HS 578T breast = test system: HS 578T breast
NCI/ADR-RES ovarian = test system: NCI/ADR-RES ovarian

SMILES | growth (SR leukemia) | growth (RPMI-8226 leukemia) | growth (OVCAR-8 ovarian) | growth (OVCAR-5 ovarian) | growth (OVCAR-4 ovarian) | growth (SK-OV-3 ovarian) | growth (IGROV1 ovarian) | growth (OVCAR-3 ovarian) | growth (HS 578T breast) | growth (NCI/ADR-RES ovarian)
O=C1/C(=C\C(Cl)=C/c2ccc([N+](=O)[O-])cc2)SC(=S)N1CCc1ccc(O)cc1 | 13.2% | -3.41% (active) | 13.3% | -33.9% (active) | 26.7% | 31.8% | -67.9% (active) | -53.6% (active) | 31.2% | 9% (active)
COc1cc2nc(Cl)nc(Nc3cccc(C(=O)/C=C/c4ccc(F)cc4)c3)c2cc1OC | 12.2% | -18.1% (active) | 67.3% | 68.2% | 64.9% | 106% | 51% | 43.4% | 101% | 51.6%
COc1cnc2c(c1)C(=O)c1c-2n(CCCNC2=NCCS2)c(=O)c2cc([N+](=O)[O-])ccc12 | -9.1% (active) | -32.1% (active) | -6.2% (active) | 28.9% | -71.9% (active) | 9.4% (active) | -0.756% (active) | -71.1% (active) | 69.9% | -8.56% (active)
COc1cccc(-c2nn(-c3ccccc3)cc2-c2ccnc(NCCCNS(=O)(=O)c3ccc(C(F)(F)F)cc3)c2)c1 | -13.1% (active) | 13.3% | 30.7% | 50.1% | 33.5% | 37.7% | 39.6% | 36% | 38.7% | 22.8%
CC(C)(C)c1cc(-n2c(-c3ccc(Cl)cc3)nc3cc(C(=O)Nc4ccc(Cl)cc4)ccc32)n[nH]1 | 70.3% | 51.1% | 61.6% | 93% | 56.4% | 99.8% | 40.3% | 45.8% | 55.8% | 40.4%
CCC(=O)c1c(C)[nH]c(C)c1C | 70.7% | 113% | 85.1% | 48.8% | 123% | 93% | 76.1% | 115% | 138% | 85.3%
Fc1ccc(Nc2ccc3c(OCCCN4CCOCC4)cccc3n2)cc1F | 28% | 41.3% | 117% | 67.8% | 79% | 96.9% | 82.4% | 85.8% | 67.5% | 76.9%
O=C(CCCCCn1c2ccccc2c2c3c(c4c5ccccc5[nH]c4c21)C(=O)N(O)C3=O)N1CCOCC1 | 8.26% (active) | 14.9% | 41.7% | 116% | 64.5% | 70.4% | -26.5% (active) | 40.9% | 66.5% | 73.7%
C[C@@H](Oc1ccc(C(=O)NS(=O)(=O)C(C)(C)C)cc1C(F)(F)F)c1ccc(Oc2ccccc2)cn1 | 29.7% | 71.5% | 41.2% | 86.5% | 67.2% | 69.6% | 37.4% | 8.19% (active) | 4.34% (active) | 66.4%
CCc1ccccc1NC(=O)c1sc2nc3c(cc2c1N)CCCC3 | 9.86% (active) | 46.1% | 52.3% | 79.3% | 66.8% | 38.8% | 64.8% | 23.8% | 29.9% | 19.9%
Fc1ccc(Nc2nc(Nc3ccc(-c4nc5ccccc5[nH]4)cc3)nc(N3CCCC3)n2)cc1 | 10.7% | -11.6% (active) | 81.7% | 97.4% | 88.6% | 75.1% | 83% | 94.4% | 84.6% | 63%
C#CCN=C[C@]12CC[C@@H](C(=C)C)[C@@H]1[C@H]1CC[C@@H]3[C@@]4(C)CCC(=O)C(C)(C)[C@@H]4CC[C@@]3(C)[C@]1(C)CC2 | 36.5% | 33% | 57.2% | 115% | 53.5% | 91.8% | -10.9% (active) | 62.3% | 87.8% | 64.2%
Cc1ccc(-c2nc([P+](c3ccccc3)(c3ccccc3)c3ccccc3)c(N3CCOCC3)o2)cc1 | 5.72% (active) | -24.2% (active) | 3.78% (active) | 18.9% | 12.3% | -43.9% (active) | 1.46% (active) | -0.275% (active) | 16.8% | 86%
C/C(=N\Nc1ccc2ccccc2n1)c1ccccn1 | 6.18% (active) | 1.84% (active) | 6.43% (active) | 24% | 21.2% | 24.7% | -2.71% (active) | 8.54% (active) | 49% | 1.66% (active)
CC(C)(C)c1[nH]nc2c1C(c1cc3ccccc3[nH]c1=O)Nc1cc(C(=O)OCc3ccccc3)ccc1N2 (stereo not given) | 38.9% | 53.6% | 64.9% | 87.8% | 54.3% | 83% | 78.5% | 49.2% | 66.6% | 86.8%
O=C(O[C@@H]1Cc2c(O)cc(O)cc2O[C@@H]1c1cc(O)c(O)c(O)c1)c1cc(O)c2c(c1)OCO2 | 72.1% | 99.8% | 103% | 97% | 99.8% | 103% | 107% | 106% | 98.1% | 97.5%
CCN1CCN(c2nc(C)cc(N(CCCNc3ccnc4cc(Cl)ccc34)Cc3ccco3)n2)CC1 | -16.5% (active) | 8.04% (active) | 58.5% | 79.7% | 59.7% | 97.2% | 51.2% | 53% | 70.3% | 55.8%
Cn1c(/C(C#N)=C/c2ccc3ccccc3c2)cc2ccccc21 | 19.5% | 5.55% (active) | 30.3% | 34.4% | 56.5% | 58.8% | 21.2% | -0.996% (active) | 23.8% | -18.4% (active)
CN(C)c1ccc(C(=O)c2ccc(N(C)C)c(N)c2)cc1N | 7.86% (active) | 60.4% | 41.6% | 75.7% | 47% | 24.6% | 72.8% | -31% (active) | 7.6% (active) | -14% (active)
COc1cccc(-c2nn(-c3ccccc3)cc2-c2ccnc(NCCCN)c2)c1 | -10.5% (active) | 44% | 62% | 95.8% | 63.8% | 70.9% | 54.4% | 29.2% | 43.6% | 25%
[B-][N+](CC)(CC)c1ccccc1 | 74.7% | 108% | 112% | 86.9% | 103% | 109% | 112% | 112% | 120% | 110%
Cc1cc(N2CCCCC2)nc(N(CCCNc2ccnc3cc(Cl)ccc23)Cc2ccco2)n1 | -20.6% (active) | -35.3% (active) | 42.5% | 41.5% | 39.8% | 57.4% | 4.05% (active) | 21% | 61.3% | 4.38% (active)
O=C(/C=C/c1cccc2ccccc12)Nc1ncc(Cc2ccccc2)s1 | 13.1% | 8.58% (active) | 29% | 22.7% | 6.74% (active) | 20.9% | 15.8% | -17.8% (active) | 12.7% | -8.05% (active)
C=C1C(=O)O[C@H]2[C@H]1CC/C(COC(=O)NCc1c[nH]c3ccccc13)=C\CC[C@@]1(C)O[C@@H]21 | 4.39% (active) | 4.57% (active) | 39.4% | 86.1% | 58.1% | 86.5% | 21.2% | 2.08% (active) | 87.1% | 78.8%
CN(C)CCCC1(c2ccc(F)cc2)OCc2cc(-c3ccc(C(F)(F)F)nc3)ccc21 (stereo not given) | 11.9% | 69.2% | 83.6% | 85.5% | 66.4% | 80.3% | 66.5% | 84.6% | 61.9% | 84.1%
C=C1CC[C@@H](C(=O)OC)Cc2nc(C)ccc21 | 95.7% | 100% | 102% | 98.4% | 103% | 109% | 107% | 119% | 107% | 98.5%
